# Data published in publication PMC6451091, “NextPBM: a platform to study cell-specific transcription factor binding and cooperativity”.
# In all, about 3,700 sequences were measured (“z-score”: median about 4, highest 2% from about 8.4 on). The list comes from a sample in which the highest values are over-represented; it also holds similar and randomly drawn sequences.
# Key:
# [1] = target: PU.1 (IVT) (UniProt P17947 1-270); test: protein-binding microarray (PBM); 20 mM HEPES pH 7.9, 100 mM NaCl, 1 mM DTT, 0.2 mg/mL BSA, 0.02% Triton X-100, 2% milk, 0.4 mg/mL salmon testes DNA; 1 h; temperature not stated; high values mean tight binding; details: dsDNA, one strand shown
# How it was run: (§1)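 PU.1, full-length and untagged, came from coupled human in vitro transcription/translation and was bound for 1 h to double-stranded DNA microarrays of 20-bp genomic sites and single-nucleotide variants in HEPES pH 7.9, 100 mM NaCl, 2% milk and salmon testes DNA. After antibody detection, the values were taken as z-scores of scanned fluorescence normalised by linear regression.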
# [2] = target: PU.1 (IVT) (UniProt P17947 1-270); test: as above; details: dsDNA, one strand shown; remark: listed apart in the source
# How it was run: as §1
Sequence,binding signal [1] [z-score],binding signal [2] [z-score]
GCCTAGCACAAAAAAGGGAAGTGCAAGATGTGCTAGGTCTTGATTCGCTTGACGCTGCTG,7.79,–
GCCTAGCACAAAAAGGGGAAGTCAAATTGGTGCTAGGTCTTGATTCGCTTGACGCTGCTG,8.09,–
GCCTAGCACAAAAAGGGGAAGTACTGCGAGTGCTAGGTCTTGATTCGCTTGACGCTGCTG,8.58,–
GCCTAGCACAAAAAGGGGAAGTTGGGGATGTGCTAGGTCTTGATTCGCTTGACGCTGCTG,8.45,–
GCCTAGCACAAAAAGGGGAAGTGATGGCGGTGCTAGGTCTTGATTCGCTTGACGCTGCTG,8.22,–
GCCTAGCACAAAAAAGGGAAGTGGATGCTGTGCTAGGTCTTGATTCGCTTGACGCTGCTG,7.67,–
GCCTAGCACAAAGAAGGGAAGTGACTTGCGTGCTAGGTCTTGATTCGCTTGACGCTGCTG,3.86,–
GCCTAGCACAAAAGGAGGAAGTACTGTGAGTGCTAGGTCTTGATTCGCTTGACGCTGCTG,7.12,–
GCCTAGCACAAAAAAAGGAAGTCTGTTTTGTGCTAGGTCTTGATTCGCTTGACGCTGCTG,–,6.43
GCCTAGCACAAAAAGGGGAAGTGACTTTCGTGCTAGGTCTTGATTCGCTTGACGCTGCTG,8.66,–
GCCTAGCACAAAAAGGGGAAGTCAATTTTGTGCTAGGTCTTGATTCGCTTGACGCTGCTG,8.55,–
GCCTAGCACAAAAAAGGGAAGTGAAGTACGTGCTAGGTCTTGATTCGCTTGACGCTGCTG,7.2,–
GCCTAGCACTTAAACAGGAAGTGTGTAATGTGCTAGGTCTTGATTCGCTTGACGCTGCTG,5.79,–
GCCTAGCACTTAAGGAGGAACTGAAACCAGTGCTAGGTCTTGATTCGCTTGACGCTGCTG,–,2.65
GCCTAGCACTAAAGGAGGAACTGAAAACAGTGCTAGGTCTTGATTCGCTTGACGCTGCTG,–,3.62
GCCTAGCACTAAAAGAGGAACTGAAACCAGTGCTAGGTCTTGATTCGCTTGACGCTGCTG,6.72,–
GCCTAGCACCTGCAAAGGAAGTCTGGGCCGTGCTAGGTCTTGATTCGCTTGACGCTGCTG,–,0.767
GCCTAGCACTGGAAGAGGAAGTTGGTTTTGTGCTAGGTCTTGATTCGCTTGACGCTGCTG,7.15,–
GCCTAGCACCATTTGTAGAAGTACTGTGCGTGCTAGGTCTTGATTCGCTTGACGCTGCTG,–,0.808
GCCTAGCACAAAAAGCAGAAGTGTTCTGTGTGCTAGGTCTTGATTCGCTTGACGCTGCTG,6.88,–
GCCTAGCACAAAAAGGGGAAGTGCTTTCTGTGCTAGGTCTTGATTCGCTTGACGCTGCTG,8.76,–

Sequence,binding signal [1] [z-score],binding signal [2] [z-score]
GCCTAGCACAAAAAGGGGAAGTCTGGACTGTGCTAGGTCTTGATTCGCTTGACGCTGCTG,7.65,–
GCCTAGCACAAAAAGGGGAAGTGTGCTGCGTGCTAGGTCTTGATTCGCTTGACGCTGCTG,8.33,–
GCCTAGCACGAAAAGAGGAAGTCAGAAATGTGCTAGGTCTTGATTCGCTTGACGCTGCTG,8.35,–
GCCTAGCACGAAAAGAGGAAGTCAAACTTGTGCTAGGTCTTGATTCGCTTGACGCTGCTG,8.22,–
GCCTAGCACGAAAAGAGGAAGTCAGACTAGTGCTAGGTCTTGATTCGCTTGACGCTGCTG,8.15,–
GCCTAGCACGAAATGAGGAAGTGCTAGTGGTGCTAGGTCTTGATTCGCTTGACGCTGCTG,8.07,–
GCCTAGCACGGAAAGAGGAAGTCAAAAATGTGCTAGGTCTTGATTCGCTTGACGCTGCTG,7.85,–
GCCTAGCACGAAAAGAGGAAGTGGAATTTGTGCTAGGTCTTGATTCGCTTGACGCTGCTG,8.92,–
GCCTAGCACGAAATGAGGAAGTGAAATTGGTGCTAGGTCTTGATTCGCTTGACGCTGCTG,8.42,–
GCCTAGCACGAAAAGAGGAAGTCAAATTCGTGCTAGGTCTTGATTCGCTTGACGCTGCTG,8.31,–
GCCTAGCACGAAAAGAGGAAGTCAAATTTGTGCTAGGTCTTGATTCGCTTGACGCTGCTG,8.44,–
GCCTAGCACGAAATGAGGAAGTGGCTGGTGTGCTAGGTCTTGATTCGCTTGACGCTGCTG,7.9,–
GCCTAGCACAGAAAAAGGAAGTGGAATTTGTGCTAGGTCTTGATTCGCTTGACGCTGCTG,6.29,–
GCCTAGCACGAAAAGAGGAAGTCGAATTAGTGCTAGGTCTTGATTCGCTTGACGCTGCTG,8.06,–
GCCTAGCACAAAAAAAGGAAATGAAAGTAGTGCTAGGTCTTGATTCGCTTGACGCTGCTG,3.32,–
GCCTAGCACGTCAAAAAAAGGAAAAAGCCGTGCTAGGTCTTGATTCGCTTGACGCTGCTG,–,0.885
GCCTAGCACAAGAAGCGGAAGTGAAAGACGTGCTAGGTCTTGATTCGCTTGACGCTGCTG,6.8,–
GCCTAGCACAGAAAAAGGAACTGGCTAGAGTGCTAGGTCTTGATTCGCTTGACGCTGCTG,–,3.75
GCCTAGCACCAAAAGAGGAAGTGAGAAGCGTGCTAGGTCTTGATTCGCTTGACGCTGCTG,8.31,–
GCCTAGCACGAAAACAGGAAGTGACTGTTGTGCTAGGTCTTGATTCGCTTGACGCTGCTG,8.08,–
GCCTAGCACGAAAAAAGGAAGTCAAATTGGTGCTAGGTCTTGATTCGCTTGACGCTGCTG,–,5.97

Sequence,binding signal [1] [z-score],binding signal [2] [z-score]
GCCTAGCACGAAATGAGGAAGTGATTAGGGTGCTAGGTCTTGATTCGCTTGACGCTGCTG,8.13,–
GCCTAGCACGAAGAGAGGAAGTCAAATTGGTGCTAGGTCTTGATTCGCTTGACGCTGCTG,–,4.29
GCCTAGCACGAAATGAGGAAGTGTAAACAGTGCTAGGTCTTGATTCGCTTGACGCTGCTG,7.49,–
GCCTAGCACGAAAAGAGGAAGTGAAATTGGTGCTAGGTCTTGATTCGCTTGACGCTGCTG,8.72,–
GCCTAGCACGAAAAGAGGAAGTCAAATTGGTGCTAGGTCTTGATTCGCTTGACGCTGCTG,8.37,–
GCCTAGCACGAAAAGAGGAAATGAAATTGGTGCTAGGTCTTGATTCGCTTGACGCTGCTG,–,6.51
GCCTAGCACGAAATGAGGAAGTTGGTGCTGTGCTAGGTCTTGATTCGCTTGACGCTGCTG,8.11,–
GCCTAGCACGAAAAGAGGAAATGAGAGAGGTGCTAGGTCTTGATTCGCTTGACGCTGCTG,–,5.36
GCCTAGCACGAAATGAGGAAGTTGAGAGCGTGCTAGGTCTTGATTCGCTTGACGCTGCTG,8.36,–
GCCTAGCACGAAATGAGGAAGTACCTAAAGTGCTAGGTCTTGATTCGCTTGACGCTGCTG,8.71,–
GCCTAGCACGAAGAGAGGAAGTGAAATTGGTGCTAGGTCTTGATTCGCTTGACGCTGCTG,–,5.29
GCCTAGCACGAAATAGGGAAGTGTGAGTTGTGCTAGGTCTTGATTCGCTTGACGCTGCTG,6.74,–
GCCTAGCACTGAGAGGGGAAGTGGCAGCTGTGCTAGGTCTTGATTCGCTTGACGCTGCTG,–,4.01
GCCTAGCACTGGAGGAGGAACTGAAATACGTGCTAGGTCTTGATTCGCTTGACGCTGCTG,2.94,–
GCCTAGCACTGAAAGGGGAAGTCAGATAGGTGCTAGGTCTTGATTCGCTTGACGCTGCTG,–,6.45
GCCTAGCACCAAATGAGGAACTGATGCGAGTGCTAGGTCTTGATTCGCTTGACGCTGCTG,6.15,–
GCCTAGCACCAAAGGAGGAACTGAAACCAGTGCTAGGTCTTGATTCGCTTGACGCTGCTG,–,3.2
GCCTAGCACTGAAAGGGGAAGTGGGTGCCGTGCTAGGTCTTGATTCGCTTGACGCTGCTG,–,6.37
GCCTAGCACCGAAAGGGGAAGTGCTAAGCGTGCTAGGTCTTGATTCGCTTGACGCTGCTG,6.82,–
GCCTAGCACGAAAAGAGGAAGTCAATTTGGTGCTAGGTCTTGATTCGCTTGACGCTGCTG,8.54,–
GCCTAGCACGAAAAGAGGAAGTCAAACTGGTGCTAGGTCTTGATTCGCTTGACGCTGCTG,7.89,–

Sequence,binding signal [1] [z-score],binding signal [2] [z-score]
GCCTAGCACGGAAAGAGGAAGTCAAATTGGTGCTAGGTCTTGATTCGCTTGACGCTGCTG,7.8,–
GCCTAGCACTACCCTTTAAAAATAGTTCAGTGCTAGGTCTTGATTCGCTTGACGCTGCTG,–,0.827
GCCTAGCACAGAGAGAGGAAGTGATTACAGTGCTAGGTCTTGATTCGCTTGACGCTGCTG,4.98,–
GCCTAGCACTTCAGGGGGAAGTACTGTGTGTGCTAGGTCTTGATTCGCTTGACGCTGCTG,–,3.94
GCCTAGCACCACAAGAGGAAGTCCCACAAGTGCTAGGTCTTGATTCGCTTGACGCTGCTG,–,3.93
GCCTAGCACTCCAGGAGGAACTACTGTGTGTGCTAGGTCTTGATTCGCTTGACGCTGCTG,2.59,–
GCCTAGCACAGAAAGAGGAAGTGACTTGCGTGCTAGGTCTTGATTCGCTTGACGCTGCTG,8.54,–
GCCTAGCACAGAGAGGGGAAGTGACTTGCGTGCTAGGTCTTGATTCGCTTGACGCTGCTG,4.95,–
GCCTAGCACAGAAAGAGGAAGTCCTCTCTGTGCTAGGTCTTGATTCGCTTGACGCTGCTG,8.3,–
GCCTAGCACAGAGAGAGGAAGTGAGCTCTGTGCTAGGTCTTGATTCGCTTGACGCTGCTG,–,4.31
GCCTAGCACAGAAAGGGGAAGTGACTTGCGTGCTAGGTCTTGATTCGCTTGACGCTGCTG,8.13,–
GCCTAGCACAGAAAGAGGAAGTTGGCTCTGTGCTAGGTCTTGATTCGCTTGACGCTGCTG,8.56,–
GCCTAGCACAGAAAGAGGAAGTAGATATTGTGCTAGGTCTTGATTCGCTTGACGCTGCTG,8.76,–
GCCTAGCACAGAAAGAGGAACTGAAAAGTGTGCTAGGTCTTGATTCGCTTGACGCTGCTG,6.62,–
GCCTAGCACAGGAAGAGGAAGAGGAAGAAGTGCTAGGTCTTGATTCGCTTGACGCTGCTG,–,4.95
GCCTAGCACACAGAGAGGAAGTAGATAAAGTGCTAGGTCTTGATTCGCTTGACGCTGCTG,–,4.75
GCCTAGCACAGAGAGAGGAAGTGAAAGTAGTGCTAGGTCTTGATTCGCTTGACGCTGCTG,–,4.81
GCCTAGCACAGAAAGAGGAAGTGTAAAAAGTGCTAGGTCTTGATTCGCTTGACGCTGCTG,8.57,–
